The results in this text go back to ChEMBL document CHEMBL4513135, “CO-ADD screening of IQOG CSIS (Spain) compounds”.

Measured potencies and affinities stand elsewhere.

This assay deals with Escherichia coli. The conditions noted are these: Concentration 32 ug.mL-1; ASSAY_TEST Inhibition of Bacterial Growth; detection method Absorption (OD600); MEDIA CAMHB; plate type 384well; NBS; CORNING #3640; time 18 hr.
As for `Cc1ccc2nc(Cl)c(/C=N/OCc3ccccc3)cc2c1`, the Inhibition is given as 20.1%.

`NNC(=O)Cc1c[nH]c2ccccc12`: the Inhibition turned out to be 13.76%.

In the case of `COc1cc(C2C(C#N)=C(N)Oc3c2ccc2ccccc32)ccc1O` (stereo not drawn), the Inhibition was -13.64%.

For the compound `COc1ccccc1C1c2ccc3ccccc3c2OC(=NBr)C1(Br)C#N` (stereo not drawn), the Inhibition is on record as -9.86%.

In the case of `COc1cccc(C2C(C#N)=C(N)Oc3[nH]nc(C)c32)c1` (stereo not drawn), the Inhibition turned out to be 6.61%.

For `CC(=O)CC(=O)N1[C@@H]2C[C@H]3CCC2(CS1(=O)=O)C3(C)C`, the Inhibition is given as 7.75%.

With `C/C(Cc1ccccc1)=N/NC(=O)c1c[nH]c2ccc(O)cc12`, the Inhibition worked out at 8.13%.

Consider `Cc1cnc2ccc(Cl)cn12`, for which the Inhibition came to 8.76%.

For the compound `Cl.Nc1c2c(nc3c1C(c1ccccc1)c1ccc4ccccc4c1O3)CCCC2` (stereo not drawn), the Inhibition is on record as 6.79%.

Regarding `O=C(COc1ccc2ccccc2c1)N/N=C/c1c[nH]c2ccccc12`, the Inhibition is recorded as 6.84%.

Take `CC1Cc2c(Cl)nc3nc4c(c(N)c3c2NC1=O)CCCC4` (stereo not drawn): the Inhibition was -7.98%.

Consider `O=C(O)C(=Cc1ccccc1)NC(=O)c1ccccc1`, for which the Inhibition came to 9.37%.

In the case of `CS(=O)(=O)O[C@H]1CC[C@H](OS(C)(=O)=O)CC1`, the Inhibition is listed as -5.59%.

For `Cn1c(C(=O)O)cc2cc(OCCCC3CCN(Cc4ccccc4)CC3)ccc21`, the Inhibition was -8.76%.

With `CC(C)(C)OC(=O)Nc1ccc(Br)cn1`, the Inhibition is -0.9%.

With `CCOC(=O)C1=C(C)Oc2nc3c(c(N)c2C1c1nccn1C)CCCCC3` (stereo not drawn), the Inhibition is -6.7%.

In the case of `CN1C/C(=C\Br)n2c1c(C#N)cc(C#N)c2=O`, the Inhibition is reported as -11.76%.

With `Cl.Cl.Cn1c(CNc2ccccc2)cc2cc(OCCCC3CCN(Cc4ccccc4)CC3)ccc21`, the Inhibition is reported as -8.49%.

In the case of `C=CCNCc1cc2cc(OCCCC3CCN(Cc4ccccc4)CC3)ccc2[nH]1.O.O=C(O)C(=O)O.O=C(O)C(=O)O`, the Inhibition is -23.08%.

On to `C#CCNc1nc(OC)c(C#N)c(-c2ccccc2)c1C#N`, for which the Inhibition is reported as -4%.

For the compound `CCOC(=O)/C(C#N)=C\c1ccc(Cl)cc1`, the Inhibition was found to be 11.69%.

As to `Clc1ccc(-c2cn3ccccc3n2)cc1`, the Inhibition is 15.37%.

Take `COc1ccc(C2c3c(ccc4ccccc34)OC(=NBr)C2(Br)C#N)cc1` (stereo not drawn): the Inhibition is -19.75%.

With `COC(=O)C(=Cc1ccc(OC)cc1)NC(=O)c1ccccc1`, the Inhibition worked out at 11.52%.

Take `Cc1ccc(/C=C(\C#N)C(=O)c2ccccc2)cc1`: the Inhibition is listed as 15.2%.

As to `COC(=O)C(NC(=O)c1ccccc1)=C(C)c1ccccc1`, the Inhibition was determined as 2.63%.

As to `Cl.ClCCCCCN1CCCCC1`, the Inhibition is listed as 1.26%.

Turning to `C#CCNc1cccc(F)n1`, the Inhibition was -22.48%.

Consider `N#Cc1cc(Br)cc(Br)c1N`, for which the Inhibition came to 14.62%.

With `Cn1c(C(=O)NCc2ccccc2)cc2cc(OCCCC3CCN(Cc4ccccc4)CC3)ccc21`, the Inhibition was -9.22%.

Turning to `CCCCCCC(C)NNC(=O)c1cc2ccccc2[nH]1` (stereo not drawn), the Inhibition was determined as 6.64%.

For `CC(C)(C)OC(=O)Nc1ccccn1`, the Inhibition is recorded as -0.38%.

On to `COc1ccc(C2c3c(ccc4ccccc34)OC(=N)C2(Br)C#N)cc1OC` (stereo not drawn), for which the Inhibition is on record as -16.19%.

For the compound `Cn1c(CNNC(=O)c2ccco2)cc2ccccc21`, the Inhibition worked out at 21.64%.

Regarding `COc1ccc2cc(C=O)c(Cl)nc2c1`, the Inhibition was determined as 25.34%.

As for `CC1=NC(=Cc2ccc([N+](=O)[O-])cc2)C(=O)O1`, the Inhibition is recorded as -3.97%.

`Cc1nc2c3cnn(-c4ccccc4)c3nc(C)n2n1`: the Inhibition turned out to be 10.35%.

Take `COc1nc2ccccc2cc1C=O`: the Inhibition is 18.39%.
